Measurements taken from the supplement of paper PMC10849652.
About 7,900 targets were measured; listed, in parts, are those with a hit and a random draw of the rest. About 0.6% of all pairs of compound and target were hits. Unmarked numbers belong to inactive results.

compound: CC1=C(SC2=C1C(=N[C@H](C3=NN=C(N32)C)CC(=O)N)C4=CC=C(C=C4)Cl)C; assay: log2 fold change, soluble protein after heating vs DMSO (PISA); higher = thermal stabilisation; K562 cells, 10 uM, 30 min; active = over 0.2 and 3.5 SD of the protein, either way, in both replicates (recomputed)
How it was run: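 K562 cells (2×10^6 cells/mL) were treated with 10 μM compound for 30 min, and aliquots were heated for 3 min over 48°C-58°C. Pooled aliquots were extracted in PBS with 0.5% NP-40 at 4°C, and the supernatant after 21,000xg for 90 min was measured by TMTpro 16plex LC-MS/MS with channel sums equalised. Reported thermal stability, relative to control samples and from duplicates, is a log2 fold change.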

Chain of UniProt P11388 (P11388 whole entry, looked up): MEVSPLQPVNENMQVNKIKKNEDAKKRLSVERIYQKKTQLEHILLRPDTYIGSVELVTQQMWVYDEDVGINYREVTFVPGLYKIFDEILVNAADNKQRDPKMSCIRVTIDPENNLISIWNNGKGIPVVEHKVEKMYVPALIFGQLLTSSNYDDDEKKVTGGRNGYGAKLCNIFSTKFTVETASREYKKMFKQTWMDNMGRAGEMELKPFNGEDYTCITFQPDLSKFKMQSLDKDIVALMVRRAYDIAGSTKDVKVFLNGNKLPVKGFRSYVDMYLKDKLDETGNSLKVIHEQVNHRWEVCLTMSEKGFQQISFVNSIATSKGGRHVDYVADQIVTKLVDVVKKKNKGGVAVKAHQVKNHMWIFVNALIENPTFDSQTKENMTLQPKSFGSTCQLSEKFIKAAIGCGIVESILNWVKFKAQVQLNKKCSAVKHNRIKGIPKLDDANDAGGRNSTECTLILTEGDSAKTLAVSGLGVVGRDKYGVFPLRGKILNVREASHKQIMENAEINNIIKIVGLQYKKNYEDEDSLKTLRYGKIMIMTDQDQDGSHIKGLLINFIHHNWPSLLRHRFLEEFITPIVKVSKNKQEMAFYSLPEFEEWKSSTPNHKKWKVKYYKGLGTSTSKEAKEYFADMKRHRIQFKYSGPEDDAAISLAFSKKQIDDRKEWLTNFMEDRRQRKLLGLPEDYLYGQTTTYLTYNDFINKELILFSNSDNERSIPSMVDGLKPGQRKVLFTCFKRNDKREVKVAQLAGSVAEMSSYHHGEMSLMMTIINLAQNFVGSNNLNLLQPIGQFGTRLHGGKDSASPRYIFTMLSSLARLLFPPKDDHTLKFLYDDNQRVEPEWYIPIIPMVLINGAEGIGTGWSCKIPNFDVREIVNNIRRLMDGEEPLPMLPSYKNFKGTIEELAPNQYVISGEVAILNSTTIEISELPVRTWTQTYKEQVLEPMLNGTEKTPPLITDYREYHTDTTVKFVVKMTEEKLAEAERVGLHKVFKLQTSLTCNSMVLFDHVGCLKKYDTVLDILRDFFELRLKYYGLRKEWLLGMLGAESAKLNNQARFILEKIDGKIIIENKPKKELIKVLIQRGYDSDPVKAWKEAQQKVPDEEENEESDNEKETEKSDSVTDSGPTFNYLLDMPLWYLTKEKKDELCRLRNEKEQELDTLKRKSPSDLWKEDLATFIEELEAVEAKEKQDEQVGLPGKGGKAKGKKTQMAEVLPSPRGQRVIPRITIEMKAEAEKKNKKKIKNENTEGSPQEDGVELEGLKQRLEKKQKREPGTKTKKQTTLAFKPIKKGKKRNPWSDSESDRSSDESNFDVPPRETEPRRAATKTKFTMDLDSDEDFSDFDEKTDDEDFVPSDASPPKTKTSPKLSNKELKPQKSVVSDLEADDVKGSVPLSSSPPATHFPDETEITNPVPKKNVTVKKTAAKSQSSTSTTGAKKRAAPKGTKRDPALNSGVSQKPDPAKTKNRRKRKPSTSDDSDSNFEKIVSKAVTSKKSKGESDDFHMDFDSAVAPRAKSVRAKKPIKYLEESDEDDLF
Chain of UniProt Q96JG6 (Q96JG6 whole entry, looked up): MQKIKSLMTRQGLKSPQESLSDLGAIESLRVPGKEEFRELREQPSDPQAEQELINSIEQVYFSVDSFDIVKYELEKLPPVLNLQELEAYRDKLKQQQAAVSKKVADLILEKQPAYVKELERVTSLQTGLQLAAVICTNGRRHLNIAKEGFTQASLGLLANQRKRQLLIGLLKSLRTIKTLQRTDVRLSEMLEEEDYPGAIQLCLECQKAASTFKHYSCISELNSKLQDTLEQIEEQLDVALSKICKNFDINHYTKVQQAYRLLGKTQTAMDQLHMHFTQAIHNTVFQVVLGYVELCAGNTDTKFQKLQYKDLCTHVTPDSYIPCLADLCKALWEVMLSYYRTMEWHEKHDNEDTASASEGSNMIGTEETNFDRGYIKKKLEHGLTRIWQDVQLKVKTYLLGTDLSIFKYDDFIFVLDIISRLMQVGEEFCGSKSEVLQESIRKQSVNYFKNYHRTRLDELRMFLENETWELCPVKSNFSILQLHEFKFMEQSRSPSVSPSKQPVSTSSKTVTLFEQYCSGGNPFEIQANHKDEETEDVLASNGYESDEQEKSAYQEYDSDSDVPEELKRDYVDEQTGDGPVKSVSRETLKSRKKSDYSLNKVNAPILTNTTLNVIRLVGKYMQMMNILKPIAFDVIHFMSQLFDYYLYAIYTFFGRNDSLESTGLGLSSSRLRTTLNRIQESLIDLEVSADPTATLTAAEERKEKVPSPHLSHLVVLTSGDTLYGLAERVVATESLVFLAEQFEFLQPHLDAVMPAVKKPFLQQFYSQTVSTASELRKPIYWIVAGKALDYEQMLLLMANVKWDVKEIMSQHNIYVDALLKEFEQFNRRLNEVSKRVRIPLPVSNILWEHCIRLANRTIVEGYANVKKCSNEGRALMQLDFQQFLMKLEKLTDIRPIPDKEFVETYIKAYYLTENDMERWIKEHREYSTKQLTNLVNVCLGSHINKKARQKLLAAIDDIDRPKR
Chain of UniProt P12956 (P12956 whole entry, looked up): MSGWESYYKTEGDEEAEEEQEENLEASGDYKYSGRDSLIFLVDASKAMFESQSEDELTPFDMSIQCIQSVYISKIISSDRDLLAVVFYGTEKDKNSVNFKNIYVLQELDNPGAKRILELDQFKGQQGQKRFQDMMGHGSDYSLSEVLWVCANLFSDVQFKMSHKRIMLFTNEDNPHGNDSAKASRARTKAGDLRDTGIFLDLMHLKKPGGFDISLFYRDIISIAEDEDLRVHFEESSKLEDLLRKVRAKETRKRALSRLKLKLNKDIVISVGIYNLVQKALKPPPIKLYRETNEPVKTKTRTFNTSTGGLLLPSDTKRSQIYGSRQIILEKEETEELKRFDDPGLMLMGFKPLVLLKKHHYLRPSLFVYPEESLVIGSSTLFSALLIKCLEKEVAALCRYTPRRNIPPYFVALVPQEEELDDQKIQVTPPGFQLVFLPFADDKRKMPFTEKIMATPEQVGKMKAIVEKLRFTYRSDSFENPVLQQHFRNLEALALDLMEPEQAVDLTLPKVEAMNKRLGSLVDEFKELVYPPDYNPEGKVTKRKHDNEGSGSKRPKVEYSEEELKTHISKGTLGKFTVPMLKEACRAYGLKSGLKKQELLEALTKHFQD
Chain of UniProt Q9NX01 (Q9NX01 whole entry, looked up): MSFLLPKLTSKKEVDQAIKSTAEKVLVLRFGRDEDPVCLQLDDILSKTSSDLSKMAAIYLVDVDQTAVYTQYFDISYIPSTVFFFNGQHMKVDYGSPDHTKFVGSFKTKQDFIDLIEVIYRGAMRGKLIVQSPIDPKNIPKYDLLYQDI
Chain of UniProt Q12768 (Q12768 whole entry, looked up): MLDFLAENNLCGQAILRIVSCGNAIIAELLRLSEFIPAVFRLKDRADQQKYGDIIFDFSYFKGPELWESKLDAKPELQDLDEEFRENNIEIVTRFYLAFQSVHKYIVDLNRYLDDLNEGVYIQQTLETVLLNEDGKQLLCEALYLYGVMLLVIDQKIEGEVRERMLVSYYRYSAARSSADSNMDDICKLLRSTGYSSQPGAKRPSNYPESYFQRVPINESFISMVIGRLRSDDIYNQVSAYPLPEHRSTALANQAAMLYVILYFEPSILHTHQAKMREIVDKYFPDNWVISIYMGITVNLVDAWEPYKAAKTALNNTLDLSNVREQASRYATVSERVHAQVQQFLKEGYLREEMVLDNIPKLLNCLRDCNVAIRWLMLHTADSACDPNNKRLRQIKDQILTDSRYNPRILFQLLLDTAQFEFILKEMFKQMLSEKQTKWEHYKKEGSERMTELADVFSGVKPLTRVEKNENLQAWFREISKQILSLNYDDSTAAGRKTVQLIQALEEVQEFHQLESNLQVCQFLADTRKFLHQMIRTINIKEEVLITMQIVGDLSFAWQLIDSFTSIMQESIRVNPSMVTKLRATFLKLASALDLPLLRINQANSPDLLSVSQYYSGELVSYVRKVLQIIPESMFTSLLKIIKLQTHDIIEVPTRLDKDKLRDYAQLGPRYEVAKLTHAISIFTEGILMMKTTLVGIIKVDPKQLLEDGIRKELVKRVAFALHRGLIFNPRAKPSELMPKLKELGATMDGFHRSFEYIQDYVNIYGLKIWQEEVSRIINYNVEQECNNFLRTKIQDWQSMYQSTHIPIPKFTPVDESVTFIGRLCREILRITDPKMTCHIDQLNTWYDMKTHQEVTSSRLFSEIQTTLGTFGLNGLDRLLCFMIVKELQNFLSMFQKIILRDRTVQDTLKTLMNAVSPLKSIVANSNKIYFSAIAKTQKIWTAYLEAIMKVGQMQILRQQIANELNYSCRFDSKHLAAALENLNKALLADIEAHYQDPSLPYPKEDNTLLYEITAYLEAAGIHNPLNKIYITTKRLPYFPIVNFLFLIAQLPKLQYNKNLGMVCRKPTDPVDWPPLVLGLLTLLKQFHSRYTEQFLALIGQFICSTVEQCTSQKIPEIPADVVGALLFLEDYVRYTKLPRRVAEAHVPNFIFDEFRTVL
Chain of UniProt Q16881 (Q16881 whole entry, looked up): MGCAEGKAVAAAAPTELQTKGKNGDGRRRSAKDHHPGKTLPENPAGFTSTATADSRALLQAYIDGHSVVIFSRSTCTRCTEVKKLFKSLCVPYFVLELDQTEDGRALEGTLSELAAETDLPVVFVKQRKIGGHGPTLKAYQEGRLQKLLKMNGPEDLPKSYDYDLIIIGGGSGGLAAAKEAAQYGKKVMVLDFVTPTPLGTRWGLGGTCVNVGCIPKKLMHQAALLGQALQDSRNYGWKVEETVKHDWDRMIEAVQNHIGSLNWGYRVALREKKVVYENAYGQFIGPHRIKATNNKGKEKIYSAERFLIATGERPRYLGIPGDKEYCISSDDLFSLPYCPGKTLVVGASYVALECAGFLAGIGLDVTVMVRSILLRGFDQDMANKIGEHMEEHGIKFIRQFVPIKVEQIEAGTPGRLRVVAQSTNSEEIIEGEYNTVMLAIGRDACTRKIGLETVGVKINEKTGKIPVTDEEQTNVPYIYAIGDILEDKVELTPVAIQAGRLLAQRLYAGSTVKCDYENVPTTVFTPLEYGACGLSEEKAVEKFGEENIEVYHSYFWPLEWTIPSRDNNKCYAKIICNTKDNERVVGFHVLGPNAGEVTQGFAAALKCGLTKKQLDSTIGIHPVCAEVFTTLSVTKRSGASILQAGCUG

Target	log2 fold change
TRAPPC8 (UniProt Q9Y2L5)	0.05
VPS50 (UniProt Q96JG6)	0.055
TMTC3 (UniProt Q6ZXV5)	0.019
XRCC6 (UniProt P12956)	0.044
UTP4 (UniProt Q969X6)	0.039
WDR43 (UniProt Q15061)	0.027
TMEM263 (UniProt Q8WUH6)	0.047
TRIP10 (UniProt Q15642)	0.005
UHRF1BP1L (UniProt A0JNW5)	0.099
USP25 isoform 3 (UniProt Q9UHP3)	0.024
TUBA4A (UniProt C9JJQ8)	0.036
TOE1 (UniProt Q96GM8)	-0.036
U2AF2 (UniProt P26368)	0.057
WASHC5 (UniProt Q12768)	0.042
VPS41 (UniProt P49754)	0.06
TOP2A isoform 4 (UniProt P11388)	-0.322
TXNIP (UniProt Q9H3M7)	0.148
TNFAIP8 isoform 4 (UniProt O95379)	0.026
TXN2 (UniProt Q99757)	0.144
VPS33B (UniProt Q9H267)	0.021
TMEM177 (UniProt Q53S58)	-0.01
TXNL4B (UniProt Q9NX01)	0.068
TXNRD1 (UniProt Q16881)	0.086
